The record followed here is PubChem BioAssay (NCATS).

SMILES strings stand for the structures. Values joined by “and” are separate entries in the source; they are usually repeats but may differ in a detail not shown here. Equal values may be shown once. Inconclusive results are not listed. Values without a mark were called inactive. Active and inactive are the calls of the source. Calls come from the whole dose curve; as a rule, active = well fitted activation curve with a large enough effect; inconclusive = small, poorly fitted or top-dose-only effect; inactive = no such curve, though single readings can be large or run the other way.
Potency is the fitted concentration of half-maximal effect.

Cellular tumor antigen p53 (Homo sapiens), sequence (P04637 whole entry, looked up): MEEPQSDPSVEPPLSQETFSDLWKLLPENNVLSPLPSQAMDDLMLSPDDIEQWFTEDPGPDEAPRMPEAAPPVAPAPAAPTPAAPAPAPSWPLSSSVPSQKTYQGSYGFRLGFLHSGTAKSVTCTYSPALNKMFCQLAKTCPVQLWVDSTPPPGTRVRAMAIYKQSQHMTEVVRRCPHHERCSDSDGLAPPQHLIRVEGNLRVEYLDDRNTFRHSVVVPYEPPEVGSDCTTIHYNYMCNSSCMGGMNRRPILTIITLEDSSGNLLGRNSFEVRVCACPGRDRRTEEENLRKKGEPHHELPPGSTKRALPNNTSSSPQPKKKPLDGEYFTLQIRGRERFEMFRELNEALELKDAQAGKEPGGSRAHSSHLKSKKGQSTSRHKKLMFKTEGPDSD

The target of the assay is Cellular tumor antigen p53 (Homo sapiens) (UniProt P04637). As to the kind of experiment: Primary qHTS for small molecule compounds that upregulate eGFP-tagged delta133p53alpha (in N-terminal) cells. (AID 2060322).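 For activation: series mostly up to about 56 µM; 0% = DMSO vehicle and 100% = reference activator.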 Note: nearly all actives have a fitted effect of over 75% in size. The conditions noted are these: NCI-H358 eGFP-delta133p53alpha fluorescence, 24 h; activation: active compounds read high. In short, it runs like this:
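NCI-H358 cells pre-induced 24 h with 10 ng/ml doxycycline for eGFP-delta133p53alpha, plated dox-free and exposed 24 h at 37C to titrated compounds. Fixed, Hoechst-stained; gated GFP peak intensity by laser scanning cytometry, normalized to DMSO (0%) and 57.5 uM 5-azacytidine (100%).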
For orientation: Quantitative high-throughput screening tests each substance at several concentrations.
For `O=C(/C=C/c1ccc(O)c(O)c1)O[C@@H]1C[C@@](OC(=O)/C=C/c2ccc(O)c(O)c2)(C(=O)O)C[C@@H](O)[C@@H]1O`, the activation is 11.9%.
With `CC=C1NC(=O)[C@H]2CSSCCC=C[C@H](CC(=O)N[C@H](C(C)C)C(=O)N2)OC(=O)[C@H](C(C)C)NC1=O`, the activation is 27.9%.
Still for that read-out and setting: then `CC(C)NC[C@@H](O)COc1ccc(CC(N)=O)cc1`, with -20.9%; and `Nc1ccc(S(=O)(=O)Nc2ccccn2)cc1`, with -36.8% and 13.3%; and `NS(=O)(=O)c1cc(C(=O)O)cc(N2CCCC2)c1Oc1ccccc1`, with -9.6%.
On the same count and under the same terms, then `C[C@]12C=CC(=O)C=C1[C@@H](F)C[C@@H]1[C@@H]2[C@@H](O)C[C@@]2(C)[C@H]1CC[C@]2(O)C(=O)CO`, with 7.53%.
As for `Cc1cc(O)c2ccccc2c1O`, the Potency was 34.7 µM (active).
Take `COc1ccc(-c2coc3cc(O)ccc3c2=O)cc1`: the activation is -10.4%.
`N#CC1(c2ccc(F)cc2)CCC(=O)CC1`: the activation is -18.6%.
Still for that read-out and setting: the figure for `CCC(=O)c1ccc(O)cc1` is -10%.
Still for that read-out and setting: the figure for `COc1ccc2ccc(=O)oc2c1CC=C(C)C` is -15%.
Turning to `COc1ccc(S(=O)(=O)ON=C2C=C(C)C(=O)C(C)=C2)cc1`, the Potency is 34.3 µM (active).
As to `CC(C)N1[N]C(=C2C=c3cc(O)ccc3=N2)c2c(N)ncnc21`, the activation is 11.7%.
Still for that read-out and setting: the figure for `COc1ccc2cc(CCC(C)=O)ccc2c1` is -16.4%; for `COc1ccccc1OCC(O)COC(N)=O` (stereo not given) it is -36.8% and 17.3%.
Same read-out and setting: the figure for `C=C1C(=O)OC2C=C(C)CCC=C(C)CCC12` (stereo not given) is 22%; for `CC(O)=C(C#N)C(=O)Nc1ccc(C(F)(F)F)cc1` it is 11.7%; for `CN1CCN(C(=O)C2CCCCC2)CC1` it is -11.7%.
Still for that read-out and setting: the figure for `N=C(N=C(N)N)N1CCOCC1` is 1.67% and -4.92%.
For the compound `CC(C)(C)NCC(O)COc1cccc2c1C[C@H](O)[C@H](O)C2` (stereo not given in full), the activation was 0%.
As to `c1ccc2c(CC3=NCCN3)cccc2c1`, the activation is -10%.
The same measure, in the same setting: then `COc1cc(C(=S)N2CCOCC2)cc(OC)c1OC`, with -16.4%; and `CC1(C)CCC[C@@]2(C)[C@@H]1CC[C@@]1(C)OC(=O)C[C@H]21`, with -11.9%.
Still for that read-out and setting: then `CN(C)CCCSc1ccccc1NC(=O)/C=C/c1ccccc1`, with -10%.
As to `CCCCC(CC)CN=C(N)NC(N)=NCCCCCCN=C(N)NC(N)=NCC(CC)CCCC` (stereo not given), the Potency was 13.8 µM (active).
In the case of `Cc1nc(N)nc(N)c1-c1ccc(Cl)c(Cl)c1`, the activation was 2.82%.
For the compound `CC[C@@H](CO)NCCN[C@@H](CC)CO`, the activation is -10%.
For `Nc1ccc(C(=O)O)c(O)c1`, the activation is 20.9%.
Consider `[O-][n+]1ccccc1SSc1cccc[n+]1[O-]`, for which the Potency is 0.379 µM (active).
For `O=C1c2c(O)cccc2[C@@H]([C@@H]2O[C@H](CO)[C@@H](O)[C@H](O)[C@H]2O)c2cc(CO)cc(O)c21`, the activation is -15.3%.
For `Cc1ccc(O)c(-n2nc3ccccc3n2)c1`, the activation was 7.53%.
Still for that read-out and setting: the figure for `CC(Cc1cccc(C(F)(F)F)c1)NCCOC(=O)c1ccccc1` (stereo not given) is 17.6%.
On the same count and under the same terms, then `CC1(C)[C@@H]2CC[C@@]1(C)C(=O)C2`, with -0.837%; and `CC(=O)N[C@@H](Cc1ccc(O)cc1)C(=O)O`, with 0.837%.
With `C[C@@H]1CCC[C@H](C)N1`, the activation is 8.37%.
On the same count and under the same terms, then `CN(C)CCN1CCN(c2cccc(Cl)c2)C1=O`, with -13%; and `Nc1c2c(nc3c1CCC3)CCCC2`, with -11.7%.
The same measure, in the same setting: then `CCCCCCCCCCCCCCCCCCNC(=O)OC1CCN(C(=O)OC[C@H](COC(=O)N(Cc2cccc[n+]2CC)C(=O)c2ccccc2OC)OC)CC1`, with 1.67%; and `CCc1cccc(CC)c1NC(=O)CN(CC(=O)O)CC(=O)O`, with 26.6%.
Turning to `O=C(O)CCc1nc2ccccc2[nH]1`, the activation was 0.565%.
